Here are results for 42 compounds from PubChem BioAssay (Tox21).

Values joined by “and” are separate entries in the source; they are usually repeats but may differ in a detail not shown here. Identical values can stand only once. Active and inactive are the calls of the source. A call without a number means that no potency is given here. The call rests on the fitted dose curve.

The experiment deals with Gonadotropin-releasing hormone receptor (Homo sapiens) (UniProt P30968). The experiment in a line: Human gonadotropin-releasing hormone receptor (GnRHR) small molecule agonists, calcium flux assay in GnRHR-HEK293 cells (AID 1920063). Further: nearly all actives have a fitted effect of over 35% in size. The conditions noted are these: calcium flux fluorescence, agonist mode; series mostly up to 57.6 µM. The method, boiled down: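 Calcium-dye fluorescence, Ex/Em=480/540, recorded every 1 sec over 3 min after compound addition to GnRHR-HEK293 cells. Cells had been seeded 18 hours earlier and dye-loaded for 1 hour at 37 C. Fifteen concentrations, triplicates.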
Potency means the concentration at half of the fitted maximal effect.

Sequence of Gonadotropin-releasing hormone receptor (Homo sapiens) (P30968 whole entry, looked up): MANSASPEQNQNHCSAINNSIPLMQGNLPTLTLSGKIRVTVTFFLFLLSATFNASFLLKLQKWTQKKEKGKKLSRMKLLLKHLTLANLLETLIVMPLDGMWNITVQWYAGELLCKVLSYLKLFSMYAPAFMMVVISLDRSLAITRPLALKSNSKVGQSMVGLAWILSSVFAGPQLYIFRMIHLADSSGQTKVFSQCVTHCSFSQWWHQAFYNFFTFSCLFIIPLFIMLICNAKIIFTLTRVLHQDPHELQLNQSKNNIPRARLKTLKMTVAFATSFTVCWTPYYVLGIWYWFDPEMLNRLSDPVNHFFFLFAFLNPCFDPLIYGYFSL

Consider `CN(C)C(=O)Nc1ccc(Cl)cc1`, for which the Potency entry is “inactive”.
Then `CC(C)C#N`, with “inactive”.
As for `CC(C)OC(=S)S`, the entry is “inactive”.
As for `[O]=[Cr](=[O])([OH])[O][Cr](=[O])(=[O])[OH]`, the entry is “inactive”.
Take `Cc1ccc(N)cc1Cl`: the Potency entry is “inactive”.
For the compound `CCCCCCCCCCCCCCCC[N+](C)(C)C`, the Potency is 13.3 µM (active) and 30.9 µM (active) and 12 µM (active).
In the case of `CCN(CC)CCN1C(=O)CN=C(c2ccccc2F)c2cc(Cl)ccc21`, the Potency entry was “inactive”.
Regarding `CCCCCCI`, the Potency result is “inactive”.
As for `C[Si](Cn1cncn1)(c1ccc(F)cc1)c1ccc(F)cc1`, the entry is “inactive”; as for `COP(=S)(OC)Oc1ccc(S(=O)(=O)N(C)C)cc1`, “inactive”; as for `COc1cc(OC)nc(Oc2cccc(Oc3nc(OC)cc(OC)n3)c2C(=O)O)n1`, “inactive”.
As for `Cc1cc(Cl)ccc1O`, the entry is “inactive”; as for `CN(C)NC(=O)CCC(=O)O`, “inactive”.
`CCN(CC)N=O`: the Potency entry was “inactive”.
As for `C=CC(=O)OCCCCCC(C)C`, the entry is “inactive”; as for `O=C(O)C(F)(F)C(F)(F)C(F)(F)C(F)(F)C(F)(F)C(F)(F)C(F)(F)F`, “inactive”; as for `CC(=[OH+])/C=C(/C)[O-].CC(=[OH+])/C=C(\C)[O-].CC(=[OH+])/C=C(\C)[O-].[Al]`, “inactive”.
Consider `Cc1ccc2c(C)cccc2c1`, for which the Potency result was “inactive”.
On to `CC(C)c1ccc(CO)cc1`, for which the Potency entry is “inactive”.
Then `CCC(=O)O[C@@H]1C=C2CCC3C(CCC4(C)C3CC[C@@H]4OC(=O)CC)C2CC1` (some centres not stated), with “inactive”.
As to `O=C/C(Cl)=C(/Cl)C(=O)O`, the Potency result is “inactive”.
Then `CC(Oc1ccc(Cl)cc1Cl)C(=O)O` (configuration not stated), with “inactive”; and `O=P(OCCCl)(OCCCl)OCCCl`, with “inactive”; and `Nc1nc(N)nc(Cl)n1`, with “inactive”.
For the compound `C(=NC1CCCCC1)=NC1CCCCC1`, the Potency entry was “inactive”.
As for `O=c1ccc(=O)[nH][nH]1`, the entry is “inactive”.
Then `OCCCCO`, with “inactive”; and `CCN(CC)Cc1nccn1-c1ccc([N+](=O)[O-])cc1C(=O)c1ccccc1Cl`, with “inactive”.
As for `CC(C)C(C)(N)C#N` (configuration not stated), the entry is “inactive”; as for `C=CC(=O)OCC(CC)CCCC` (configuration not stated), “inactive”.
Take `Clc1ccc(Cl)c(Cl)c1`: the Potency result was “inactive”.
`CON(C)C(=O)Nc1ccc(Cl)cc1`: the Potency entry is “inactive”.
Regarding `O=Cc1ccccc1`, the Potency entry was “inactive”.
On to `ClCOCCl`, for which the Potency entry was “inactive”.
As for `Cc1cc(-c2cc(C)c(N)c(C)c2)cc(C)c1N`, the entry is “inactive”.
As for `CCC(=O)O[C@H]1CC[C@H]2[C@@H]3CCC4=CC(=O)CC[C@]4(C)[C@H]3CC[C@]12C`, the entry is “inactive”.
Then `CC(C)CON=O`, with “inactive”; and `CCCCCCC#N`, with “inactive”.
With `C=CCN=C=S`, the Potency result is “inactive”.
As for `COc1ccc(CO)cc1`, the entry is “inactive”.
As for `Oc1ccc(Cl)cc1`, the entry is “inactive”; as for `CC(Br)C(=O)O` (configuration not stated), “inactive”.
